We go through nine molecules from PubChem BioAssay (NCATS).

Records with an inconclusive call do not appear. Activity calls are given as the source filed them. The call rests on the fitted dose curve; in most records, active means well fitted curve in the direction sought with a large enough effect; inconclusive means small, poorly fitted or top-dose-only effect, or another doubt; inactive means no such curve, though single readings can be large; an effect the other way counts as inactive or inconclusive.

Test [1] is described as follows: Quantitative High-Throughput drug screen in 47 multiple myeloma cell lines against the NCATS MIPE library collection: Karpas620_DSMZ cell viability assay (AID 1918959). Further: nearly all actives have a fitted effect of over 30% in size. Further: potency means the concentration at half of the fitted maximal effect. The method, boiled down: (§1)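 Primary qHTS used for cherry-picking: cells at 500/well, library compounds for 48 h (37C, 5% CO2), luminescent ATP assay.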
Test [2] in a line: Quantitative High-Throughput drug screen in 47 multiple myeloma cell lines against the NCATS MIPE library collection: KMM1_JCRB cell viability assay (AID 1918960). Further: nearly all actives have a fitted effect of over 30% in size. Further: potency means the concentration at half of the fitted maximal effect. The method, boiled down: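 Luminescence from CellTiter-Glo, taken after 5 min at room temperature, reports cellular ATP as viability. Cells (500 per well) had been treated 48 h at 37 °C with MIPE 4.0 compounds, scaled between DMSO and medium-only controls.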

A short description of test [3]: Quantitative High-Throughput drug screen in 47 multiple myeloma cell lines against the NCATS MIPE library collection: KHM11_PLB cell viability assay (AID 1918962). Further: nearly all actives have a fitted effect of over 35% in size. Further: potency means the concentration at half of the fitted maximal effect. The essentials:
as §1

Test [4] can be described thus: Quantitative High-Throughput drug screen in 47 multiple myeloma cell lines against the NCATS MIPE library collection: INA6_PLB cell viability assay (AID 1918965; further: nearly all actives have a fitted effect of over 55% in size; further: potency means the concentration at half of the fitted maximal effect). The essentials: (§2)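 We plated 500 myeloma cells per well, pinned in MIPE 4.0 compounds, and incubated for 48 hours at 37C. ATP was then quantified with CellTiter-Glo, with DMSO and media-only wells defining 100% and 0%.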

A short description of test [5]: Quantitative High-Throughput drug screen in 47 multiple myeloma cell lines against the NCATS MIPE library collection: Karpas25_ECACC cell viability assay (AID 1918968; further: nearly all actives have a fitted effect of over 35% in size; further: potency means the concentration at half of the fitted maximal effect). The method, boiled down: (§3)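 Inhibition of cell viability is measured here. Each line was plated at 500 cells per well, treated with MIPE 4.0 drugs, kept 48 hours at 37C, then assayed for ATP content by CellTiter-Glo luminescence.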

The nature of test [6]: Quantitative High-Throughput drug screen in 47 multiple myeloma cell lines against the NCATS MIPE library collection: KMS27_JCRB cell viability assay (AID 1918970). Further: nearly all actives have a fitted effect of over 30% in size. Further: potency means the concentration at half of the fitted maximal effect. The conditions noted are these: KMS27 myeloma cells, CellTiter-Glo ATP viability, 48 h; viability (% of DMSO): at 45.8 µM (top of the series). The essentials: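 Viability inhibition screen, 48 h compound exposure, luminescent ATP read-out.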

Test [7] can be described thus: Quantitative High-Throughput drug screen in 47 multiple myeloma cell lines against the NCATS MIPE library collection: KMS12PE_JCRB cell viability assay (AID 1918972). Further: nearly all actives have a fitted effect of over 30% in size. Further: potency means the concentration at half of the fitted maximal effect. The essentials:
as §2

Test [8] is described as follows: Quantitative High-Throughput drug screen in 47 multiple myeloma cell lines against the NCATS MIPE library collection: KMS21BM_JCRB cell viability assay (AID 1918974). Further: potency means the concentration at half of the fitted maximal effect. The conditions noted are these: ATP luminescence, 48 h; viability: at 45.8 µM (top of the series). The essentials:
as §3

Test [9] is described as follows: Quantitative High-Throughput drug screen in 47 multiple myeloma cell lines against the NCATS MIPE library collection: KMS26_JCRB cell viability assay (AID 1918975). Further: nearly all actives have a fitted effect of over 45% in size. Further: potency means the concentration at half of the fitted maximal effect. The method, boiled down:
as §2

Test [10] can be described thus: Quantitative High-Throughput drug screen in 47 multiple myeloma cell lines against the NCATS MIPE library collection: MOLP8_DSMZ cell viability assay (AID 1918977). Further: nearly all actives have a fitted effect of over 45% in size. Further: potency means the concentration at half of the fitted maximal effect. The essentials:
(§4)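 Plated at 500 cells per well, myeloma lines received MIPE 4.0 compounds by pin tool. Following 48 h culture at 37 °C, CellTiter-Glo luminescence gave viability relative to DMSO and media-only controls.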

Test [11] can be described thus: Quantitative High-Throughput drug screen in 47 multiple myeloma cell lines against the NCATS MIPE library collection: NCIH929_DSMZ cell viability assay (AID 1918978). Further: nearly all actives have a fitted effect of over 35% in size. Further: potency means the concentration at half of the fitted maximal effect. The essentials:
as §4

Test [12] can be described thus: Quantitative High-Throughput drug screen in 47 multiple myeloma cell lines against the NCATS MIPE library collection: JIM3_ECACC cell viability assay (AID 1918963; further: nearly all actives have a fitted effect of over 35% in size; further: potency means the concentration at half of the fitted maximal effect). The essentials:
as §1

Test [13] can be described thus: Quantitative High-Throughput drug screen in 47 multiple myeloma cell lines against the NCATS MIPE library collection: JIM1_ECACC cell viability assay (AID 1918964). The essentials: as §3
Test [14] is described as follows: Quantitative High-Throughput drug screen in 47 multiple myeloma cell lines against the NCATS MIPE library collection: JJN3_DSMZ cell viability assay (AID 1918966; further: nearly all actives have a fitted effect of over 50% in size; further: potency means the concentration at half of the fitted maximal effect). The essentials:
as §3

Test [15] is described as follows: Quantitative High-Throughput drug screen in 47 multiple myeloma cell lines against the NCATS MIPE library collection: H1112_PLB cell viability assay (AID 1918967; further: nearly all actives have a fitted effect of over 30% in size; further: potency means the concentration at half of the fitted maximal effect). The method, boiled down: as §3
Test [16] can be described thus: Quantitative High-Throughput drug screen in 47 multiple myeloma cell lines against the NCATS MIPE library collection: KMS12BM_JCRB cell viability assay (AID 1918971). Further: nearly all actives have a fitted effect of over 35% in size. Further: potency means the concentration at half of the fitted maximal effect. The essentials: as §2
Test [17] in a line: Quantitative High-Throughput drug screen in 47 multiple myeloma cell lines against the NCATS MIPE library collection: KMS20_JCRB cell viability assay (AID 1918973). Further: nearly all actives have a fitted effect of over 45% in size. Further: potency means the concentration at half of the fitted maximal effect. The method, boiled down: as §3
The nature of test [18]: Quantitative High-Throughput drug screen in 47 multiple myeloma cell lines against the NCATS MIPE library collection: MMM1_PLB cell viability assay (AID 1918976). The essentials:
as §4

A short description of test [19]: Quantitative High-Throughput drug screen in 47 multiple myeloma cell lines against the NCATS MIPE library collection: OCIMY1_PLB cell viability assay (AID 1918979). Further: nearly all actives have a fitted effect of over 35% in size. The essentials: as §4

In the case of `Cn1cc(C=CC(=O)c2cccc(F)c2)cc1C=CC(=O)NO`, the Potency in test [1] is 13.2 µM (active); in [2], 16.6 µM (active); in [4], 8.33 µM (active); in test [5] it was 8.33 µM (active); in [6], 14.8 µM (active); in test [7], 14.8 µM (active). Further, the Potency is 4.69 µM (active) in test [8], 16.6 µM (active) in test [9], 16.6 µM (active) in test [10] and 20.9 µM (active) in test [11]. Further, in [3], the Potency entry was “inactive”.

With `C=C(C)[C@@H]1CC[C@]2(C)CC[C@]3(C)[C@H](CC[C@@H]4[C@@]5(C)CC[C@H](O)C(C)(C)[C@H]5CC[C@]43C)[C@@H]12`, the Potency entry in test [1], in test [2], in test [12], in test [13], in test [4] and in [14] was “inactive” in each case. Besides, the Potency entry in test [15], in test [5], in [6], in test [16], in test [7] and in test [17] was “inactive” throughout. Moreover, the Potency entry in test [9], in test [10] and in test [11] was “inactive” throughout.

With `O=C1CSC(=O)N1C(CCc1ccncc1)COc1ccc(-c2cccc([N+](=O)[O-])c2)cc1` (stereo not drawn), the Potency entry in test [1], in test [2], in test [13], in test [6] and in [7] was “inactive” throughout. Further, the Potency in test [3] was 10.5 µM (active); in test [4], 5.9 µM (active); in test [14] it was 18.7 µM (active); in test [5], 2.64 µM (active); in test [16], 7.43 µM (active); in test [17], 10.5 µM (active). The Potency in [9] is 4.18 µM (active); in test [18], 4.18 µM (active); in test [11], 18.7 µM (active).

For the molecule `COc1ccnc2[nH]cc(C(=O)C(=O)N3CCN(C(=O)c4ccccc4)C[C@@H]3C)c12`, the Potency result in test [1], in test [2], in test [3], in [12], in [4] and in test [15] was “inactive” throughout. The Potency entry in test [5], in [6], in [16], in test [7], in test [9] and in [10] was “inactive” each time. The Potency entry in test [19] was “inactive”. Further, the Potency in test [14] is 13.2 µM (active).

As to `O=C(C[C@@H]1CC=CCCC(=O)O[C@H](c2ccccc2)CNC1=O)NCc1ccc(Cl)cc1`, the Potency result in [1], in test [2], in test [14], in test [5], in test [16] and in [9] was “inactive” in each case. Besides, the Potency entry in test [10] and in test [19] was “inactive” in each case. The Potency is 2.64 µM (active) in [3] and 4.69 µM (active) in test [15].

For the molecule `COC(=O)[C@H](CCCN=C(N)N)NS(=O)(=O)c1ccc(C)cc1`, the Potency entry in test [1], in [2], in test [3], in test [13], in [15] and in test [6] was “inactive” in each case. The Potency entry in test [16], in test [7], in test [17], in test [8], in [9] and in [11] was “inactive” in each case. Also, the Potency result in test [19] was “inactive”.

Regarding `NC[C@H]1O[C@H](O[C@H]2[C@@H](O)[C@@H](O[C@H]3O[C@H](CO)[C@@H](O)[C@H](N)[C@@H]3O)[C@H](N)C[C@@H]2N)[C@H](N)C[C@H]1O`, the Potency result in test [1], in test [2], in [12], in test [15], in test [5] and in [6] was “inactive” throughout. Moreover, the Potency result in test [17], in test [9], in [11] and in test [19] was “inactive” in each case. Moreover, the Potency in test [14] was 1.87 µM (active); in test [18] it was 2.09 µM (active).

Take `C=C(C)[C@@H]1CC[C@]2(C(=O)O)CC[C@]3(C)[C@H](CC[C@@H]4[C@@]5(C)CC[C@H](O)C(C)(C)[C@@H]5CC[C@]43C)[C@@H]12`: the Potency result in test [1], in test [2], in test [12], in test [13], in [4] and in test [15] was “inactive” throughout. The Potency result in test [6], in test [9], in test [10], in [11] and in test [19] was “inactive” in each case. Moreover, the Potency in test [7] is 0.0372 µM (active).

With `CC(C)[C@H](CO)Nc1nc(Nc2cccc(Cl)c2)c2ncn(C(C)C)c2n1`, the Potency result in test [1] and in test [2] was “inactive” in each case. The Potency in [12] is 18.7 µM (active); in test [4], 18.7 µM (active); in [15], 26.4 µM (active); in test [5], 26.4 µM (active); in test [16] it was 20.9 µM (active); in test [17], 20.9 µM (active). Moreover, the Potency in test [9] was 23.5 µM (active); in test [18] it was 26.4 µM (active); in [10] it was 18.7 µM (active); in test [11], 18.7 µM (active).
